# From PubChem BioAssay AID504652 (National Center for Advancing Translational Sciences (NCATS), 2011)
# Screen size: about 360,000 compounds; about 11,000 (3.1%) were called active. The entries come from a sample that favours actives as a whole. Values without a mark were called inactive. Cut-off read from the data, not from the text of the source: active = activity change below about -30%; inactive = the rest.
# Target: D(1A) dopamine receptor (Homo sapiens) (UniProt P21728)
# Assay: Antagonist of Human D 1 Dopamine Receptor: qHTS
# Conditions: HEK293 TREx D1 cells, calcium flux, dopamine EC80; at 10 µM; stronger effect = lower value
# Procedure, shortened: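 Allosteric or orthosteric antagonism assessed as attenuation of the calcium response to EC80 dopamine, added 180 s after compound, in induced HEK293 Trex D1 cells loaded with no-wash calcium dye.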
# % is set by controls: 0 for no effect and ±100 for the full control effect.
# Chain of D(1A) dopamine receptor (Homo sapiens) (P21728 whole entry, looked up): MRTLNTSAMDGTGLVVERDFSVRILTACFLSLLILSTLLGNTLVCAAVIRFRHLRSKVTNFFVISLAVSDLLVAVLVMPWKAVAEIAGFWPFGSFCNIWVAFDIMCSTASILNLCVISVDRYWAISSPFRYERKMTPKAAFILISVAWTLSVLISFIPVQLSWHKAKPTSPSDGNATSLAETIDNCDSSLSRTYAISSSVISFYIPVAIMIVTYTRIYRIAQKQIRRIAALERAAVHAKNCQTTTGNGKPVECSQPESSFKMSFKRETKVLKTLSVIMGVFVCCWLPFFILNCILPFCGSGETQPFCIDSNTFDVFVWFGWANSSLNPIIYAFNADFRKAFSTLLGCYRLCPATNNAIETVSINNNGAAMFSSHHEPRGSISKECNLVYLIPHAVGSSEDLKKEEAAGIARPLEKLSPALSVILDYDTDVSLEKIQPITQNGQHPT
row,Structure (SMILES),"activity change, negative = inhibition"
1,O=C(CSc1nc(-c2cccc(F)c2)[nH]c1-c1ccccc1)Nc1ccc2c(c1)OCO2,-4.86%
2,O=S(=O)(NCC1CN(S(=O)(=O)c2ccc3c(c2)OCCO3)C1)c1c(F)cccc1F,2.66%
3,COc1cccc(/C=C2\Sc3ccc(C(=O)NCC4CCCO4)cc3N(C)C2=O)c1 (configuration not stated),-38% (active)
4,CC(C)(C)NC(=O)NC(=O)COC(=O)Cc1c(F)cccc1Cl,-21%
5,CN(C(=O)COc1ncnc2c1cnn2-c1ccccc1)C1CCCCC1,2.82%
6,CCS(=O)(=O)N1CCc2cc(C(=O)NCc3ccc(C)cc3)ccc21,-4.2%
7,COc1ccccc1CNc1ccc(-c2nc(-c3ccccc3C)no2)cc1[N+](=O)[O-],-10.5%
8,COc1ccc(CNCCCO)cc1OC,14.1%
9,CCOC(=O)CSc1nnc(CNc2nc(-c3ccccc3)cs2)n1C,-37.1% (active)
10,COc1ccc(CCNc2nc3c(-c4cccc(F)c4)nnn3c3ccccc23)cc1OC,1.83%
11,COc1ccc(S(=O)(=O)NCCSc2nnnn2-c2ccccc2)cc1,-6.65%
12,Cc1c(C(=O)N(C)C)sc2c1c(=O)n(-c1ccc(F)cc1)c(=O)n2CC(=O)N(C)c1ccccc1,-0.832%
13,CN(Cc1ccccc1)c1ccc(-c2nc(-c3ccccc3)no2)cc1[N+](=O)[O-],-53.5% (active)
14,CCN(CC)c1ccc(NS(=O)(=O)c2cc(-c3cc(C)no3)ccc2C)c(C)c1,-8.08%
15,COc1ccc(NC(=O)c2ccc3nc(CCc4ccccc4)oc3c2)c(OC)c1,0.958%
16,COc1cc(C(=O)Nc2ccc(OCc3cc(=O)n4cc(C)sc4n3)cc2)cc(OC)c1OC,-16.6%
17,CC(=O)Nc1ccc(/C=N/Nc2ccc(C(=O)c3c(C)cc4ccccn34)cc2[N+](=O)[O-])cc1,-18.5%
18,COc1ccc(OC)c(CNC(=O)CN2C(=O)CCn3nc(-c4cn(C)c5ccccc45)cc32)c1,9.51%
19,Cc1ccccc1NC(=O)Cn1c(=O)n(Cc2ccco2)c(=O)c2ccc(C(=O)NC3CCCC3)cc21,-18.2%

row,Structure (SMILES),"activity change, negative = inhibition"
1,COc1cc(-c2noc(-c3ccc(N4CCCC4)c([N+](=O)[O-])c3)n2)cc(OC)c1OC,-3.41%
2,Cn1c(=O)c(=O)n(C)c2cc(S(=O)(=O)NCCN3CCN(c4ccccc4F)CC3)ccc21,-46.1% (active)
3,O=C(CSc1ncn[nH]1)Nc1nsc(-c2ccccc2)n1,1.31%
4,Cc1ccccc1C(=O)N(Cc1ccc(N(C)C)cc1)CC1CCCO1 (configuration not stated),12.9%
5,CCOc1ccc(CNCCSc2nnnn2C)cc1,-2.56%
6,CCCOc1ccc(C(=O)Nc2ccc3oc(-c4cccc(Cl)c4Cl)nc3c2)cc1,6.25%
7,O=C(CSc1n[nH]c(-c2cccnc2)n1)Nc1ccnc2ccccc12,-30.8% (active)
8,COC(=O)[C@]1(C)N[C@H](c2ccc(-c3ccc(Cl)c(Cl)c3)cc2)[C@@H]2C(=O)N(C)C(=O)[C@@H]21,-31.4% (active)
9,O=C(COc1ccccc1)Nc1ccc(N2CCN(C(=O)c3cccs3)CC2)cc1,-10.9%
10,CCOc1ccc(NC(=O)CSc2c3c(nc4ccccc24)CCCC3)cc1,-2.6%
11,CCOc1cc(C(=S)N2CCOCC2)ccc1OS(=O)(=O)c1ccc(Br)cc1,-30.6% (active)
12,CCc1ccc(NC(=O)Cn2c(=O)n(CCC(=O)NCc3ccc4c(c3)OCO4)c(=O)c3ccccc32)cc1,6.37%
13,COc1ccccc1CNS(=O)(=O)c1ccc(C)cc1,-13.9%
14,Cc1ccc(C(=O)Nc2sc(Cc3ccc4c(c3)OCO4)c(C)c2C(N)=O)cc1,17.9%
15,Cc1ccc(-c2nn3c(=O)cc(CN4CCN(C(=O)Nc5cccc(C(F)(F)F)c5)CC4)nc3s2)cc1,4.59%
16,O=S(=O)(c1ccc(Cl)cc1)c1nnn2c1nc(NC1CCCC1)c1sccc12,-19.7%
17,O=C(COC(=O)C1CCCCC1)Nc1ccc([N+](=O)[O-])cc1,-34.5% (active)
18,COc1ccccc1-c1ccnc2[nH]n(-c3ccccc3)c(=O)c12,-7.97%
19,CCOc1c(OC)cccc1C(=O)NCC1(c2ccccc2)CCCC1,19%

row,Structure (SMILES),"activity change, negative = inhibition"
1,CC1CC1C(=O)OCC(=O)c1c(N)n(C)c(=O)n(C)c1=O (configuration not stated),5.53%
2,Oc1ccccc1-c1nc(/C=C/c2ccc(F)cc2)no1,3.54%
3,Cc1ccc([C@@H]2CC=C(C(=O)O)[C@H](c3cccc(Cl)c3)N2S(=O)(=O)c2ccc(C)cc2)cc1,-12.2%
4,O=C(Cn1c(=O)n(Cc2ccccc2)c(=O)c2sc3ccccc3c21)Nc1ccccc1F,0.434%
5,COc1ccc(-n2ccnc(NCCc3ccc(Cl)cc3)c2=O)cc1OC,-3.67%
6,Cc1ccc(NC(=O)CNCc2ccccn2)cc1S(=O)(=O)N(C)C,-15%
7,CC(C)c1ccc(NC(=O)c2ccc(Cn3nc(N4CCN(c5ccccc5)CC4)ccc3=O)o2)cc1,-6.07%
8,Cc1cccc(-n2ncc(C(=O)N3CCN(c4ccc(Cl)cc4)CC3)c2C2CCN(C(=O)OC(C)(C)C)CC2)c1,1.41%
9,CCOC(=O)N/N=C/c1cn(Cc2ccccc2Cl)c2ccccc12,-33.9% (active)
10,CN(CC(=O)Nc1cccc(C(F)(F)F)c1)S(=O)(=O)c1cccs1,-18.7%
11,CC(=O)c1sc(N2C(=O)c3oc4ccccc4c(=O)c3C2c2ccc(C)cc2)nc1C (configuration not stated),1.92%
12,Fc1ccccc1Oc1ncnc2c1oc1ccccc12,-11.6%
13,CCOc1cc(-c2noc(CCCC(=O)NC3CCCCC3)n2)ccc1OC,-2.32%
14,Cc1c(C)n(Cc2ccc(Cl)cc2)c2ccc(C(=O)NCCc3ccc(S(N)(=O)=O)cc3)cc12,-36.4% (active)
15,COc1nc(Oc2ccc(=O)n(C)n2)nc(N(C)C)n1,-8.41%
16,Cc1cccc(NC(=O)C2CCN(S(=O)(=O)c3c(C)noc3/C=C/c3ccco3)CC2)c1,-5.72%
17,CCC(CC)c1nnc(NC(=O)c2nn(C)c(=O)c3ccccc23)s1,0.594%
18,Cc1ccc(NC(=O)CCCNC(=O)c2ccc(Cl)cc2)cc1S(=O)(=O)N1CCCCC1,35.4%
19,N#C/C(=C\c1ccccc1F)c1nc2ccccc2c(=O)[nH]1,-3.28%
